Drawing on PubChem BioAssay (NCATS), this text covers Potency for 39 compounds.

Results filed as inconclusive are left out. A call without a number means that no potency is given here. Calls of active or inactive are those of the source. Calls follow the shape of the full dose curve.
Potency is read from the fitted curve at half-maximal effect.

This experiment can be described thus: Cytotoxicity counterscreen for inhibitors of SARS-CoV-2 cell entry (AID 1645845). Also: nearly all actives have a fitted effect of over 50% in size. The following applies: cell viability (SARS-CoV-2 entry assay cells); series mostly up to 57.1 µM. Summed up: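 ATP-content luminescence (ATPLite 1step, 15 min RT) read after 48 h compound exposure of Expi293F cells stably expressing human ACE2; normalized to cells-only wells and media-only wells.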
In general terms: Counterscreens check selectivity or assay interference.
For `Cc1[nH]nc2ncc(C(=O)N3CCC[C@H]3c3ccc(Cl)cc3)cc12`, the Potency entry was “inactive”.
Regarding `O=C(Nc1ccccc1)Nc1ccc(-c2ccc(C(=O)[C@@H]3CCC[C@H]3C(=O)O)cc2)cc1`, the Potency result is “inactive”.
Consider `CCn1c(=O)c2c(nc(/C=C/c3ccc(OC)c(OC)c3)n2C)n(CC)c1=O`, for which the Potency result was “inactive”.
In the case of `CCOc1ccc(-n2c([C@@H](C)N(Cc3cccnc3)C(=O)Cc3ccc(F)c(C(F)(F)F)c3)nc3ncccc3c2=O)cc1`, the Potency entry was “inactive”.
As for `O=C(NNc1ccccc1)c1ccncc1`, the Potency result was “inactive”.
For `C[C@@H]1CC(=O)Nc2cccc(-c3cnn(C(C)(C)C)c3)c2N1` the value was “inactive”; for `O=C(Nc1ccc2c(c1)CCN(Cc1ncn[nH]1)C2)c1ccccc1-c1ccc(C(F)(F)F)cc1`, “inactive”.
As to `N#Cc1ccc(Cn2cncc2CN2CCN(c3cccc(Cl)c3)C(=O)C2)cc1`, the Potency result is “inactive”.
Turning to `CCN1CCN(Cc2ccc(NC(=O)c3ccc(C)c(NC(=O)c4cncc(-c5cccs5)c4)c3)cc2C(F)(F)F)CC1`, the Potency was 31.6 µM (active).
As to `CC1(C)OC2=C(C(=O)c3ccccc3C2=O)[C@H](NCc2ccccc2)[C@@H]1O`, the Potency is 10 µM (active).
On to `CC(=NNC(=O)c1cccc(S(=O)(=O)N2CCOCC2)c1)c1cc(Cl)ccc1O`, for which the Potency entry is “inactive”.
Take `CCNC(=O)Nc1ncc(-c2cc(-c3c(C)cc(OC)cc3C)nc(-c3cnccn3)n2)s1`: the Potency result was “inactive”.
In the case of `CCOC(=O)c1ccnc(CNCC(=O)N(CC)CCN(C)C)c1`, the Potency entry is “inactive”.
For the compound `COc1ccccc1C(=O)Nc1cc2c(cc1N1CCCC1)n(C)c(=O)n2C`, the Potency result was “inactive”.
Take `CCN1CCN(Cc2ccc(NC(=O)c3ccc(C)c(/C=C/c4cnc5[nH]ccc5c4OC)c3)cc2C(F)(F)F)CC1`: the Potency is 35.5 µM (active).
Turning to `CCO[C@@H]1OC(=O)C[C@@H]1NC(=O)[C@@H]1CCCN2C(=O)CC[C@H](NC(=O)c3nccc4ccccc34)C(=O)N12`, the Potency result is “inactive”.
As to `CC(C)S(=O)(=O)c1ccc2nccc(Nc3ccc4scnc4c3)c2c1`, the Potency entry was “inactive”.
In the case of `CC(=O)N[C@H]1CSSC[C@@H](C(N)=O)NC(=O)[C@H](C(C)C)NC(=O)[C@H](C)NC(=O)[C@H](Cc2cnc[nH]2)NC1=O`, the Potency result is “inactive”.
On to `CN(C)C1CCN(C(=O)c2ccc(NC(=O)Nc3ccc(-c4nc(N5CCOCC5)nc(N5CCOCC5)n4)cc3)cc2)CC1`, for which the Potency was 1.12 µM (active).
As to `C=CC(=O)N1C[C@H](Nc2ncnc3[nH]ccc23)CC[C@@H]1C`, the Potency result is “inactive”.
Consider `COc1cccc2c1c(O)c(C(=O)N(C)c1ccc(C(F)(F)F)cc1)c(=O)n2C`, for which the Potency result was “inactive”.
Turning to `O=c1cc(N2CCOCC2)oc2c(-c3ccc4c(c3)OCCO4)csc12`, the Potency entry was “inactive”.
Take `CCCNC(=O)c1cn2ncnc(Nc3cc(C(=O)NC4CC4)ccc3C)c2c1C`: the Potency result was “inactive”.
With `CCn1c(N)c(C(=O)NC)c(=O)c2ccc(C#CC(C)(O)COC)nc21` (centres undefined), the Potency result is “inactive”.
Turning to `CC[C@@H](Oc1cccc(CN(CCCOc2ccc(OC)cc2)c2nc3ccccc3o2)c1)C(=O)O`, the Potency result was “inactive”.
Regarding `CC(=O)Nc1ccc(C(=O)NC(C)(C)C)cc1`, the Potency result is “inactive”.
In the case of `O=C(O)CNC(=O)c1ncc(-c2cccc(Cl)c2)cc1O`, the Potency entry is “inactive”.
With `C[C@H]1O[C@H](O[C@H]2[C@H](O)[C@@H](O)[C@@H](O[C@H]3[C@H](O)[C@@H](O)C(O)O[C@@H]3CO)O[C@@H]2CO)[C@H](O)[C@@H](O)[C@@H]1N[C@H]1C=C(CO)[C@@H](O)[C@H](O)[C@H]1O` (some centres undefined), the Potency result is “inactive”.
In the case of `CC1=C2[N-][C@H]([C@H](CC(N)=O)[C@@]2(C)CCC(=O)NC[C@@H](C)OP(=O)([O-])O[C@H]2[C@@H](O)[C@@H](n3cnc4cc(C)c(C)cc43)O[C@@H]2CO)[C@]2(C)N=C(C(C)=C3N=C(C=C4N=C1[C@@H](CCC(N)=O)C4(C)C)[C@@H](CCC(N)=O)[C@]3(C)CC(N)=O)[C@@H](CCC(N)=O)[C@]2(C)CC(N)=O.O.[Co+2]` it was “inactive”; in that of `CCS(=O)(=O)c1ccc2oc(-c3ccc4ccccc4c3)nc2c1`, “inactive”; in that of `O=C1CC[C@H](N2Cc3c(OCc4ccc(CN5CCOCC5)cc4)cccc3C2=O)C(=O)N1`, “inactive”.
As to `CCc1c(C(=O)NNC(=O)[C@@H](O)c2cc(F)cc(F)c2)ccc(O)c1C`, the Potency result was “inactive”.
In the case of `C[C@]12CC[C@H](O)CC1=CC[C@@H]1[C@@H]2CC[C@]2(C)C(c3cccnc3)=CC[C@@H]12`, the Potency entry is “inactive”.
As for `CC(/C=C/[C@@H]1C[C@]1(C)c1ccc2c(c1)C(C)(C)CCC2(C)C)=C\C(=O)O`, the Potency result is “inactive”.
In the case of `Cc1nc(-c2cccnc2)sc1C(=O)Nc1ccccc1-c1cn2c(CN3CCOCC3)csc2n1` it was “inactive”.
For `O=C(O)CC1CCC(c2ccc(-c3ccc(Nc4ccc(C(F)(F)F)nc4)cn3)cc2)CC1` (centres undefined), the Potency entry is “inactive”.
In the case of `Nc1ncnc2c1c(COc1cccc(Cl)c1)nn2C1CCOCC1`, the Potency result was “inactive”.
For `Cc1[nH]nc(C(F)(F)F)c1Cc1sc2c(c1C(=O)N1C[C@](C)(O)CO1)c(=O)n(C)c(=O)n2C(C)C`, the Potency result is “inactive”.
In the case of `N=C(N)c1ccc2nc(-c3cc(CC(=O)N[C@@H](CC(=O)O)C(=O)O)cc(-c4cc(S(N)(=O)=O)ccc4O)c3O)[nH]c2c1`, the Potency entry was “inactive”.
